# Data reported in the supplement of paper PMC4022240.
# ± gives the standard deviation.
# Tests used:
# Assay in all cases: peptide microarray binding signal (635 nm), min-max normalized on array (fraction of array maximum); higher = stronger binding
# [1] = target: T1, HaloTag-ATRX ADD domain (163-292)
# T1 chain: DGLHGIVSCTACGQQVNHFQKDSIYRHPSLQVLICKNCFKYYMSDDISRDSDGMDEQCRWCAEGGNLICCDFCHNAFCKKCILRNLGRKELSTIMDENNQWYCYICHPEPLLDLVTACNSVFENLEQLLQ
# Method in brief: (§1)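 Within each library, mean intensities of triplicate spots were min-max scaled to give the binding signal. The spots were histone 13-mer peptide–cellulose conjugates on nitrocellulose with a Cy3 tracer, blocked overnight at 4°C. They were then probed for 1 h at 4°C using biotin-labelled HaloTag reader fusions (10 nM to 1 μM) with streptavidin-Alexa Fluor 647 or rabbit histone antibodies (1:10,000 to 1:2,000) with anti-rabbit Alexa 647, and scanned at 635 nm for signal and 532 nm for misprints on an Axon GenePix 4000B.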
# [2] = target: HaloTag-ING2 PHD (mouse Ing2 200-280)
# Method in brief: as §1
# [3] = target: anti-H3K4me3 antibody ab8580
# Method in brief: as §1
# [4] = target: anti-H3K9me3 antibody ab8898
# Method in brief: as §1
# [5] = peptide region: H3 1-13, peptide modifications: H3T3ph, binder concentration: 1:2,000 dilution
# [6] = peptide region: H3 1-13, peptide modifications: H3T3ph, binder concentration: 1:10,000 dilution
# [7] = peptide region: H3 1-13, peptide modifications: H3T3ph H3K4me2, binder concentration: 1:2,000 dilution
# [8] = peptide region: H3 1-13, peptide modifications: H3T3ph H3K4me2, binder concentration: 1:10,000 dilution
# [9] = peptide region: H3 1-13, peptide modifications: H3T6ph H3R8me2s, binder concentration: 1:2,000 dilution
# [10] = peptide region: H3 1-13, peptide modifications: H3T6ph H3R8me2s, binder concentration: 1:10,000 dilution
# [11] = peptide region: H3 5-17, peptide modifications: H3K9ac H3K14me2, binder concentration: 1:2,000 dilution
# [12] = peptide region: H3 5-17, peptide modifications: H3K9ac H3K14me2, binder concentration: 1:10,000 dilution
# [13] = peptide region: H3 1-13, peptide modifications: H3T6ph H3K9me2, binder concentration: 1:2,000 dilution
# [14] = peptide region: H3 1-13, peptide modifications: H3T6ph H3K9me2, binder concentration: 1:10,000 dilution
# [15] = peptide region: H3 1-13, peptide modifications: H3T3ph H3K4me3, binder concentration: 1:2,000 dilution
# [16] = peptide region: H3 1-13, peptide modifications: H3T3ph H3K4me3, binder concentration: 1:10,000 dilution
# [17] = peptide region: H3 1-13, peptide modifications: H3T6ph H3R8me1, binder concentration: 1:2,000 dilution
# [18] = peptide region: H3 1-13, peptide modifications: H3T6ph H3R8me1, binder concentration: 1:10,000 dilution
# [19] = peptide region: H3 1-13, peptide modifications: H3T3ph H3K9me1, binder concentration: 1:2,000 dilution
# [20] = peptide region: H3 1-13, peptide modifications: H3T3ph H3K9me1, binder concentration: 1:10,000 dilution
# [21] = peptide region: H3 1-13, peptide modifications: H3T6ph H3K9me3, binder concentration: 1:2,000 dilution
# [22] = peptide region: H3 1-13, peptide modifications: H3T6ph H3K9me3, binder concentration: 1:10,000 dilution
# [23] = peptide region: H3 1-13, peptide modifications: H3T3ph H3K9me3, binder concentration: 1:2,000 dilution
# [24] = peptide region: H3 1-13, peptide modifications: H3T3ph H3K9me3, binder concentration: 1:10,000 dilution
binder,measurement,setting,value
ARTKQTARKSTGG [H3 1-13 A R Tph K Q T A R K S T G G],peptide microarray binding signal,"[1]; peptide region: H3 1-13, peptide modifications: H3T3ph, binder concentration: 50 nM",0.01044 ± 0.0001
same,peptide microarray binding signal,"[1]; peptide region: H3 1-13, peptide modifications: H3T3ph, binder concentration: 500 nM",0.0136 ± 0.0015
same,peptide microarray binding signal,"[2]; peptide region: H3 1-13, peptide modifications: H3T3ph, binder concentration: 10 nM",0.0146 ± 0.00026
same,peptide microarray binding signal,"[2]; peptide region: H3 1-13, peptide modifications: H3T3ph, binder concentration: 100 nM",0.0137 ± 0.0036
same,peptide microarray binding signal,[3]; [5],0.00119 ± 5e-05
same,peptide microarray binding signal,[3]; [6],0.002568 ± 2.3e-05
same,peptide microarray binding signal,[4]; [5],0.00137 ± 6.5e-05
same,peptide microarray binding signal,[4]; [6],0.002998 ± 2.6e-05
ARTKQTARKSTGG [H3 1-13 A R Tph Kme2 Q T A R K S T G G],peptide microarray binding signal,"[1]; peptide region: H3 1-13, peptide modifications: H3T3ph H3K4me2, binder concentration: 50 nM",0.00555 ± 0.0001
same,peptide microarray binding signal,"[1]; peptide region: H3 1-13, peptide modifications: H3T3ph H3K4me2, binder concentration: 500 nM",0.00891 ± 0.00073
same,peptide microarray binding signal,"[2]; peptide region: H3 1-13, peptide modifications: H3T3ph H3K4me2, binder concentration: 10 nM",0.0132 ± 0.0013
same,peptide microarray binding signal,"[2]; peptide region: H3 1-13, peptide modifications: H3T3ph H3K4me2, binder concentration: 100 nM",0.0916 ± 0.0043
same,peptide microarray binding signal,[3]; [7],0.0195 ± 0.0045
same,peptide microarray binding signal,[3]; [8],0.024 ± 0.0033
same,peptide microarray binding signal,[4]; [7],0.0022 ± 0.00054
same,peptide microarray binding signal,[4]; [8],0.00185 ± 8e-05
ARTKQTARKSTGG [H3 1-13 A R T K Q Tph A Rme2s K S T G G],peptide microarray binding signal,"[1]; peptide region: H3 1-13, peptide modifications: H3T6ph H3R8me2s, binder concentration: 50 nM",0.0201 ± 0.0019
same,peptide microarray binding signal,"[1]; peptide region: H3 1-13, peptide modifications: H3T6ph H3R8me2s, binder concentration: 500 nM",0.0152 ± 0.0026
same,peptide microarray binding signal,"[2]; peptide region: H3 1-13, peptide modifications: H3T6ph H3R8me2s, binder concentration: 10 nM",0.0119 ± 0.00043
same,peptide microarray binding signal,"[2]; peptide region: H3 1-13, peptide modifications: H3T6ph H3R8me2s, binder concentration: 100 nM",0.0145 ± 0.00066
same,peptide microarray binding signal,[3]; [9],0.00287 ± 9.2e-05
same,peptide microarray binding signal,[3]; [10],0.000571
same,peptide microarray binding signal,[4]; [9],0.0029 ± 6.7e-05
same,peptide microarray binding signal,[4]; [10],0.00646 ± 0.0018
QTARKSTGGKAPR [H3 5-17 Q T A R Kac S T G G Kme2 A P R],peptide microarray binding signal,"[1]; peptide region: H3 5-17, peptide modifications: H3K9ac H3K14me2, binder concentration: 50 nM",0.00746 ± 0.00033
same,peptide microarray binding signal,"[1]; peptide region: H3 5-17, peptide modifications: H3K9ac H3K14me2, binder concentration: 500 nM",0.0201 ± 0.0018
same,peptide microarray binding signal,"[2]; peptide region: H3 5-17, peptide modifications: H3K9ac H3K14me2, binder concentration: 10 nM",0.0147 ± 0.0015
same,peptide microarray binding signal,"[2]; peptide region: H3 5-17, peptide modifications: H3K9ac H3K14me2, binder concentration: 100 nM",0.0485 ± 0.015
same,peptide microarray binding signal,[3]; [11],0.0108 ± 0.00077
same,peptide microarray binding signal,[3]; [12],0.00468 ± 0.00039
same,peptide microarray binding signal,[4]; [11],0.0189 ± 0.00074
same,peptide microarray binding signal,[4]; [12],0.406 ± 0.064
ARTKQTARKSTGG [H3 1-13 A R T K Q Tph A R Kme2 S T G G],peptide microarray binding signal,"[1]; peptide region: H3 1-13, peptide modifications: H3T6ph H3K9me2, binder concentration: 50 nM",0.00674 ± 3.8e-05
same,peptide microarray binding signal,"[1]; peptide region: H3 1-13, peptide modifications: H3T6ph H3K9me2, binder concentration: 500 nM",0.0151 ± 0.00044
same,peptide microarray binding signal,"[2]; peptide region: H3 1-13, peptide modifications: H3T6ph H3K9me2, binder concentration: 10 nM",0.0226 ± 0.0028
same,peptide microarray binding signal,"[2]; peptide region: H3 1-13, peptide modifications: H3T6ph H3K9me2, binder concentration: 100 nM",0.0292 ± 0.0053
same,peptide microarray binding signal,[3]; [13],0.00732 ± 0.0017
same,peptide microarray binding signal,[3]; [14],0.0124 ± 0.0021
same,peptide microarray binding signal,[4]; [13],0.0419 ± 0.0095
same,peptide microarray binding signal,[4]; [14],0.0174 ± 0.00085
ARTKQTARKSTGG [H3 1-13 A R Tph Kme3 Q T A R K S T G G],peptide microarray binding signal,"[1]; peptide region: H3 1-13, peptide modifications: H3T3ph H3K4me3, binder concentration: 50 nM",0.00583 ± 0.0002
same,peptide microarray binding signal,"[1]; peptide region: H3 1-13, peptide modifications: H3T3ph H3K4me3, binder concentration: 500 nM",0.0119 ± 0.00039
same,peptide microarray binding signal,"[2]; peptide region: H3 1-13, peptide modifications: H3T3ph H3K4me3, binder concentration: 10 nM",0.0508 ± 0.0034
same,peptide microarray binding signal,"[2]; peptide region: H3 1-13, peptide modifications: H3T3ph H3K4me3, binder concentration: 100 nM",0.103 ± 0.049
same,peptide microarray binding signal,[3]; [15],0.277 ± 0.065
same,peptide microarray binding signal,[3]; [16],0.724 ± 0.2
same,peptide microarray binding signal,[4]; [15],0.055 ± 0.0067
same,peptide microarray binding signal,[4]; [16],0.017 ± 0.00063
ARTKQTARKSTGG [H3 1-13 A R T K Q Tph A Rme K S T G G],peptide microarray binding signal,"[1]; peptide region: H3 1-13, peptide modifications: H3T6ph H3R8me1, binder concentration: 50 nM",0.00476 ± 9.2e-05
same,peptide microarray binding signal,"[1]; peptide region: H3 1-13, peptide modifications: H3T6ph H3R8me1, binder concentration: 500 nM",0.022 ± 0.0012
same,peptide microarray binding signal,"[2]; peptide region: H3 1-13, peptide modifications: H3T6ph H3R8me1, binder concentration: 10 nM",0.00507 ± 0.0011
same,peptide microarray binding signal,"[2]; peptide region: H3 1-13, peptide modifications: H3T6ph H3R8me1, binder concentration: 100 nM",0.0331 ± 0.012
same,peptide microarray binding signal,[3]; [17],0.00111 ± 7.2e-05
same,peptide microarray binding signal,[3]; [18],0.00148 ± 0.0001
same,peptide microarray binding signal,[4]; [17],0.00234 ± 0.00042
same,peptide microarray binding signal,[4]; [18],0.00213 ± 7.1e-05
ARTKQTARKSTGG [H3 1-13 A R Tph K Q T A R Kme S T G G],peptide microarray binding signal,"[1]; peptide region: H3 1-13, peptide modifications: H3T3ph H3K9me1, binder concentration: 50 nM",0.00815 ± 8.5e-05
same,peptide microarray binding signal,"[1]; peptide region: H3 1-13, peptide modifications: H3T3ph H3K9me1, binder concentration: 500 nM",0.0174 ± 0.0014
same,peptide microarray binding signal,"[2]; peptide region: H3 1-13, peptide modifications: H3T3ph H3K9me1, binder concentration: 10 nM",0.0307 ± 0.0023
same,peptide microarray binding signal,"[2]; peptide region: H3 1-13, peptide modifications: H3T3ph H3K9me1, binder concentration: 100 nM",0.0507 ± 0.004
same,peptide microarray binding signal,[3]; [19],0.00859 ± 0.0018
same,peptide microarray binding signal,[3]; [20],0.0167 ± 0.0032
same,peptide microarray binding signal,[4]; [19],0.00692 ± 0.00099
same,peptide microarray binding signal,[4]; [20],0.0053 ± 0.00068
ARTKQTARKSTGG [H3 1-13 A R T K Q Tph A R Kme3 S T G G],peptide microarray binding signal,"[1]; peptide region: H3 1-13, peptide modifications: H3T6ph H3K9me3, binder concentration: 50 nM",0.007335 ± 6.2e-05
same,peptide microarray binding signal,"[1]; peptide region: H3 1-13, peptide modifications: H3T6ph H3K9me3, binder concentration: 500 nM",0.01343 ± 9.1e-05
same,peptide microarray binding signal,"[2]; peptide region: H3 1-13, peptide modifications: H3T6ph H3K9me3, binder concentration: 10 nM",0.0229 ± 0.0005
same,peptide microarray binding signal,"[2]; peptide region: H3 1-13, peptide modifications: H3T6ph H3K9me3, binder concentration: 100 nM",0.0339 ± 0.003
same,peptide microarray binding signal,[3]; [21],0.0494 ± 0.0093
same,peptide microarray binding signal,[3]; [22],0.0422 ± 0.0078
same,peptide microarray binding signal,[4]; [21],0.269 ± 0.024
same,peptide microarray binding signal,[4]; [22],0.17 ± 0.021
ARTKQTARKSTGG [H3 1-13 A R Tph K Q T A R Kme3 S T G G],peptide microarray binding signal,"[1]; peptide region: H3 1-13, peptide modifications: H3T3ph H3K9me3, binder concentration: 50 nM",0.0613 ± 0.011
same,peptide microarray binding signal,"[1]; peptide region: H3 1-13, peptide modifications: H3T3ph H3K9me3, binder concentration: 500 nM",0.122 ± 0.03
same,peptide microarray binding signal,"[2]; peptide region: H3 1-13, peptide modifications: H3T3ph H3K9me3, binder concentration: 10 nM",0.0186 ± 0.0018
same,peptide microarray binding signal,"[2]; peptide region: H3 1-13, peptide modifications: H3T3ph H3K9me3, binder concentration: 100 nM",0.0397 ± 0.0029
same,peptide microarray binding signal,[3]; [23],0.122 ± 0.066
same,peptide microarray binding signal,[3]; [24],0.0819 ± 0.021
same,peptide microarray binding signal,[4]; [23],0.459 ± 0.036
same,peptide microarray binding signal,[4]; [24],0.387 ± 0.046
